Source: ChEMBL document CHEMBL1961873, “Compounds: GSK PKIS; Assays: Nanosyn kinase panel” (2012)

Key:
[1] = molecular target: Protein kinase C gamma type (Homo sapiens) (UniProt P05129); conditions: at 1 µM;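 also: each value is an averaged percent inhibition of the enzyme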
[2] = molecular target: T1, Protein kinase C iota type (Homo sapiens) (UniProt P41743); conditions: at 0.1 µM
T1 sequence (whole entry): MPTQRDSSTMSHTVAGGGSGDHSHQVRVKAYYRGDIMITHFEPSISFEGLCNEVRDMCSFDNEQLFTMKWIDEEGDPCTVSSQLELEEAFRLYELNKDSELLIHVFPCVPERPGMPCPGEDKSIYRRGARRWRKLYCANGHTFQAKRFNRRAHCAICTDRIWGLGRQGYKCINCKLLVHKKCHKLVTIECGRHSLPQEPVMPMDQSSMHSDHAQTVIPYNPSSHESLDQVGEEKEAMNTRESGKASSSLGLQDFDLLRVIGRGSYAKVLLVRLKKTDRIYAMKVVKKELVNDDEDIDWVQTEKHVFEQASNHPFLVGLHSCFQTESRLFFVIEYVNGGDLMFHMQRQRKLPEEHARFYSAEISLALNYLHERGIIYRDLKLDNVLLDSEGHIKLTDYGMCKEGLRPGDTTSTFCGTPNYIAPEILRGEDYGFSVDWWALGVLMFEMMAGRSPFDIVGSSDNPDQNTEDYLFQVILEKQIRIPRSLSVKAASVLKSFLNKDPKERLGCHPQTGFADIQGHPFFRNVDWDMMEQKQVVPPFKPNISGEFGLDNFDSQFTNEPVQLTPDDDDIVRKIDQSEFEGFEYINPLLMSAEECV

[3] = molecular target: T1, Protein kinase C iota type (Homo sapiens); conditions: at 1 µM
[4] = molecular target: Protein kinase C theta type (Homo sapiens) (UniProt Q04759); conditions: at 0.1 µM
[5] = molecular target: Protein kinase C theta type (Homo sapiens) (UniProt Q04759); conditions: at 1 µM
[6] = molecular target: Protein kinase C beta type (Homo sapiens) (UniProt P05771); conditions: at 0.1 µM
[7] = molecular target: Protein kinase C beta type (Homo sapiens) (UniProt P05771); conditions: at 1 µM
[8] = molecular target: T2, Serine/threonine-protein kinase D1 (Homo sapiens) (UniProt Q15139); conditions: at 0.1 µM
T2 sequence (whole entry): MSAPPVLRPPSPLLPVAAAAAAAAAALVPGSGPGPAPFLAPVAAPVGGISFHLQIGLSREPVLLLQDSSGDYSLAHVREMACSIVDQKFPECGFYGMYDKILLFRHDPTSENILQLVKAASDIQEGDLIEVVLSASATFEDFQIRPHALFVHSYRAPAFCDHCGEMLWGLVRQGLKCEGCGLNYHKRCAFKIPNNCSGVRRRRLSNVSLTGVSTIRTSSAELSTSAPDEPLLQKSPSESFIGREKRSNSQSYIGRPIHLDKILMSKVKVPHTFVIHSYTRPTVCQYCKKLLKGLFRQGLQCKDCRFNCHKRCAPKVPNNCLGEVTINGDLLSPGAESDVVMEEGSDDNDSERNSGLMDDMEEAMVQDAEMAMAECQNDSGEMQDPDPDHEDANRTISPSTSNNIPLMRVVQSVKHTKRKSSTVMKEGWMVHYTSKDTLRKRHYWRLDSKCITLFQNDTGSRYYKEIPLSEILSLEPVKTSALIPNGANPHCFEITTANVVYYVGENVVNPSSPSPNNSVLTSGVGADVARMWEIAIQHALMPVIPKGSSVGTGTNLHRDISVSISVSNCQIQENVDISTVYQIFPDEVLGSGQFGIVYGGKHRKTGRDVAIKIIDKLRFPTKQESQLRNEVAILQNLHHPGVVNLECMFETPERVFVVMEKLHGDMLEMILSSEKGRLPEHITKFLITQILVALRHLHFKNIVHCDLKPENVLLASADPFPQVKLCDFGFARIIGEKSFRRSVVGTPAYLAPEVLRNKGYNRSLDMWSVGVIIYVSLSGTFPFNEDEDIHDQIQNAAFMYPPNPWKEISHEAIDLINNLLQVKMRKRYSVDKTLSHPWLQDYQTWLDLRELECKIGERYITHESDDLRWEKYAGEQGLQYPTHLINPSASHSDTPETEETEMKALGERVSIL

[9] = molecular target: T2, Serine/threonine-protein kinase D1 (Homo sapiens); conditions: at 1 µM
[10] = molecular target: T3, Serine/threonine-protein kinase D2 (Homo sapiens) (UniProt Q9BZL6); conditions: at 0.1 µM
T3 sequence (whole entry): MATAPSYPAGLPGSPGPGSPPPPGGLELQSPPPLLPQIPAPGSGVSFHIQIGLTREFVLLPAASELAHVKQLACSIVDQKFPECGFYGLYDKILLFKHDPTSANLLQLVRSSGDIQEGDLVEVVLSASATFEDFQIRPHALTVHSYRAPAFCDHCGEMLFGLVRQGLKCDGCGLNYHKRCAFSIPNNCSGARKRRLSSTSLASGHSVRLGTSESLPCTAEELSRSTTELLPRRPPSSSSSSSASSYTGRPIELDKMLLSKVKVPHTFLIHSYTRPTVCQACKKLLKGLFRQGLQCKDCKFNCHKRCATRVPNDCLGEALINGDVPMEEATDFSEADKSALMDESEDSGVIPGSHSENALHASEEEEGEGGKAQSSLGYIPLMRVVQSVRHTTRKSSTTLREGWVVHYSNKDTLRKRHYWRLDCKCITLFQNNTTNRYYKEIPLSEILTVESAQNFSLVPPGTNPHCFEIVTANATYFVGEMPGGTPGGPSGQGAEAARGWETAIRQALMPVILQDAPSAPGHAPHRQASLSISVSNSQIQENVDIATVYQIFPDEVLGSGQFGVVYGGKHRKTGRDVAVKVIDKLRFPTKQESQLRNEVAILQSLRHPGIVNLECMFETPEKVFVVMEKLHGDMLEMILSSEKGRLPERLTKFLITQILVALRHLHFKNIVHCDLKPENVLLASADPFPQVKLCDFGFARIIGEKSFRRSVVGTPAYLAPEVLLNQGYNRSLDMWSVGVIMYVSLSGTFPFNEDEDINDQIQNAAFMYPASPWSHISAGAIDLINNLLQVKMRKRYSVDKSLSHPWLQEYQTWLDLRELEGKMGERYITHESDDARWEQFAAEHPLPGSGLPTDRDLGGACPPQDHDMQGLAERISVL

[11] = molecular target: T3, Serine/threonine-protein kinase D2 (Homo sapiens); conditions: at 1 µM
[12] = molecular target: T4, Serine/threonine-protein kinase D3 (Homo sapiens) (UniProt O94806); conditions: at 0.1 µM
T4 sequence (whole entry): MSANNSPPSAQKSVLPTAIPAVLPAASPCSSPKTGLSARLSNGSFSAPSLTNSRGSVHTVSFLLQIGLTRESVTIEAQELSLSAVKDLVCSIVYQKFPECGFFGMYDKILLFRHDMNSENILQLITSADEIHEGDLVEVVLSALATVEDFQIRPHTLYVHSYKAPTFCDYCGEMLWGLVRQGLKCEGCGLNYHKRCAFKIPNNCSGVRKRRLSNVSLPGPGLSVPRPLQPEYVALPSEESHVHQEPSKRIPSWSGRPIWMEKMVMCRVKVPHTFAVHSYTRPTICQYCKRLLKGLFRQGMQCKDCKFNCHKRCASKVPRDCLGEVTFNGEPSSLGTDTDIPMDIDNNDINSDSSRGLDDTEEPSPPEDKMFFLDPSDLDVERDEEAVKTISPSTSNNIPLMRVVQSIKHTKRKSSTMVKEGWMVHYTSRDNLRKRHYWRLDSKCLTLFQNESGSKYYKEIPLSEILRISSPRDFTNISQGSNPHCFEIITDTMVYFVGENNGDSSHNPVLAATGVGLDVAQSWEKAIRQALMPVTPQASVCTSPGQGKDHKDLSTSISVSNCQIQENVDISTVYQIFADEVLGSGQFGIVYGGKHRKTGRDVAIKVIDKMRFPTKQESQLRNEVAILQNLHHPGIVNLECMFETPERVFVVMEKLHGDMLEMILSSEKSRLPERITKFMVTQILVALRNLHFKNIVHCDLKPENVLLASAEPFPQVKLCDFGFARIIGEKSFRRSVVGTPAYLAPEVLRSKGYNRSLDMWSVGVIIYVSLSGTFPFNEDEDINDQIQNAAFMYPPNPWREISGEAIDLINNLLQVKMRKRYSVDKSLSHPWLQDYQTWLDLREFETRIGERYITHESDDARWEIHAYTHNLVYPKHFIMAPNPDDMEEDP

[13] = molecular target: T4, Serine/threonine-protein kinase D3 (Homo sapiens); conditions: at 1 µM
[14] = molecular target: T5, cGMP-dependent protein kinase 1 (Homo sapiens) (UniProt Q13976); conditions: at 0.1 µM
T5 sequence (whole entry): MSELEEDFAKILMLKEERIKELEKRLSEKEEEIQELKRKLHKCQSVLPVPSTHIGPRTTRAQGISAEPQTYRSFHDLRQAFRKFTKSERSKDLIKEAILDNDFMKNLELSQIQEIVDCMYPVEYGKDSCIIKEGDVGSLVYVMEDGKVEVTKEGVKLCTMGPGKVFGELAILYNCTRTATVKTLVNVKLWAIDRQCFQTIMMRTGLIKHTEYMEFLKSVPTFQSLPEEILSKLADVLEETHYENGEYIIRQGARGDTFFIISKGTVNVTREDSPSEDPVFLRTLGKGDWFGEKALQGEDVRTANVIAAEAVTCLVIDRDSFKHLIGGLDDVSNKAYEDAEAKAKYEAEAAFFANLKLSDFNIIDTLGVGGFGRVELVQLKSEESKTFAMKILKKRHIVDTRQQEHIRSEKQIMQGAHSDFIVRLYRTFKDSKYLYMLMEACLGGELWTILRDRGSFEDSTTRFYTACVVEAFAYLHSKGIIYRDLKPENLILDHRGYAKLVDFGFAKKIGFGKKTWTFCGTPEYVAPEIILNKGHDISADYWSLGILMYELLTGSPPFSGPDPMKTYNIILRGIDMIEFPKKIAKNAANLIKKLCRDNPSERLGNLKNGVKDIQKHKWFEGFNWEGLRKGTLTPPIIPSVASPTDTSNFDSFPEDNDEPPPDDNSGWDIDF

[15] = molecular target: T5, cGMP-dependent protein kinase 1 (Homo sapiens); conditions: at 1 µM
[16] = molecular target: T6, cGMP-dependent protein kinase 2 (Homo sapiens) (UniProt Q13237); conditions: at 0.1 µM
T6 sequence (whole entry): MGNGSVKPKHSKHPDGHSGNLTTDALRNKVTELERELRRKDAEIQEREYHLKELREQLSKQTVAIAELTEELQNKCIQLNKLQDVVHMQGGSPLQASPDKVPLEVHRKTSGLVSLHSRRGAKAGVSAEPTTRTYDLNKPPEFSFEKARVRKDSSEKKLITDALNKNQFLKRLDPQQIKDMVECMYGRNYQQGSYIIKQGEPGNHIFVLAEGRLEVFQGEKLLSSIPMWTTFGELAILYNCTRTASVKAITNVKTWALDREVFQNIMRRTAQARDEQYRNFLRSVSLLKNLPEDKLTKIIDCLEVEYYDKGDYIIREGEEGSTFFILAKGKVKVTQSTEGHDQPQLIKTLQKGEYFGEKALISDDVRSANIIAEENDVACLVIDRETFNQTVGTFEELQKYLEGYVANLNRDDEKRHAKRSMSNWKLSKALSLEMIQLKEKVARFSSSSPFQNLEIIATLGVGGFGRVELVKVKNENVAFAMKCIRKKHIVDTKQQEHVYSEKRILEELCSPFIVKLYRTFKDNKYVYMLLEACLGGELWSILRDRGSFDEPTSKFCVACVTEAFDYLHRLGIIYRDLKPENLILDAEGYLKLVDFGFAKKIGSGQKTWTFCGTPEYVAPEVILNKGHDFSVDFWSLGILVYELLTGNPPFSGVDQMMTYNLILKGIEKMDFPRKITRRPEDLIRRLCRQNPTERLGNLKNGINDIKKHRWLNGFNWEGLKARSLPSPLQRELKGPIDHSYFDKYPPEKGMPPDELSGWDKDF

[17] = molecular target: T6, cGMP-dependent protein kinase 2 (Homo sapiens); conditions: at 1 µM
[18] = molecular target: T7, cAMP-dependent protein kinase catalytic subunit PRKX (Homo sapiens) (UniProt P51817); conditions: at 0.1 µM
T7 sequence (whole entry): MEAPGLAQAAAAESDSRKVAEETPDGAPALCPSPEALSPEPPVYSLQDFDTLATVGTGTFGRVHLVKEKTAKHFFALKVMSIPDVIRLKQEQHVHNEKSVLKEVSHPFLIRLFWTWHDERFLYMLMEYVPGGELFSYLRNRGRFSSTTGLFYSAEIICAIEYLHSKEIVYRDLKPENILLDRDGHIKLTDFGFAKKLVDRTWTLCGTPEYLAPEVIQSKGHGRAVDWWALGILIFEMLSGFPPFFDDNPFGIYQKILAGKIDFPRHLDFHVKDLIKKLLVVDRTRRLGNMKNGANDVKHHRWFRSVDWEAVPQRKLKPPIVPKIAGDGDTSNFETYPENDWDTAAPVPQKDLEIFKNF

[19] = molecular target: T7, cAMP-dependent protein kinase catalytic subunit PRKX (Homo sapiens); conditions: at 1 µM
[20] = molecular target: Rho-associated protein kinase 1 (Homo sapiens) (UniProt Q13464); conditions: at 0.1 µM;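 also: values are mean percent inhibition of ROCK1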
Rho-associated protein kinase 1 (Homo sapiens), sequence (Q13464 2-1354 limits assumed): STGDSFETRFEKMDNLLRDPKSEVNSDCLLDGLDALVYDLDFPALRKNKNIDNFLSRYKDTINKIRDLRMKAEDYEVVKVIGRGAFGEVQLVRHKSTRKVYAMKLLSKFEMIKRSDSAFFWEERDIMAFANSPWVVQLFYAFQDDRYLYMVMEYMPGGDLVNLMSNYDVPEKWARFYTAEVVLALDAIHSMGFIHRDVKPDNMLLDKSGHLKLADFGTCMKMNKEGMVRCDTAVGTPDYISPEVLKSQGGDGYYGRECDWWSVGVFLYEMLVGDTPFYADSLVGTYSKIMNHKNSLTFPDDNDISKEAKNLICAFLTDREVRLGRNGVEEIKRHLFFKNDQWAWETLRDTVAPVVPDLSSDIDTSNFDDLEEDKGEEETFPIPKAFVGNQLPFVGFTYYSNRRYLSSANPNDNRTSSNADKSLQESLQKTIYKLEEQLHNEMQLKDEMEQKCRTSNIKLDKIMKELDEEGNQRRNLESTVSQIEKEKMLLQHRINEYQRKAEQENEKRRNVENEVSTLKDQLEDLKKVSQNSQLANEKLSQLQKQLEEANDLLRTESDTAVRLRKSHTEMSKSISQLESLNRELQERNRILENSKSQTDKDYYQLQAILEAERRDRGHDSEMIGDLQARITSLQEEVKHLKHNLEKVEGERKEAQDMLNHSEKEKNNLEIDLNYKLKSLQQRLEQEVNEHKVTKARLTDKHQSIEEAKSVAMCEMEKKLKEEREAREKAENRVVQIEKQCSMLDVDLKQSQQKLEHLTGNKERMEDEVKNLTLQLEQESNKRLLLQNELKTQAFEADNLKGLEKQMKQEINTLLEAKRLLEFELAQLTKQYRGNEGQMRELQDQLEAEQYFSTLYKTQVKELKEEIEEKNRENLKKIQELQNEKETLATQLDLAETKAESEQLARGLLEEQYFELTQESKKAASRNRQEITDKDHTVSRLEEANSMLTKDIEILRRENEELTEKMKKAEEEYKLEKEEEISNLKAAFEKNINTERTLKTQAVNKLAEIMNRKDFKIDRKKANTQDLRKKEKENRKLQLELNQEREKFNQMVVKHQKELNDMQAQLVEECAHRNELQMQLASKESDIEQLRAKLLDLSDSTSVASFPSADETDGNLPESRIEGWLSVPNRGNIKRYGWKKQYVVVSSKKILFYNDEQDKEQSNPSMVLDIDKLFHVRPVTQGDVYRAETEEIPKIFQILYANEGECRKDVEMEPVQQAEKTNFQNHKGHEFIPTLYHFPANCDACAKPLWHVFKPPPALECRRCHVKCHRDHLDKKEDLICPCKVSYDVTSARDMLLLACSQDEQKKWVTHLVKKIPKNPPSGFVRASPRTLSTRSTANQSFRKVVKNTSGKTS

Protein kinase C beta type (Homo sapiens), sequence (P05771 2-671 limits assumed): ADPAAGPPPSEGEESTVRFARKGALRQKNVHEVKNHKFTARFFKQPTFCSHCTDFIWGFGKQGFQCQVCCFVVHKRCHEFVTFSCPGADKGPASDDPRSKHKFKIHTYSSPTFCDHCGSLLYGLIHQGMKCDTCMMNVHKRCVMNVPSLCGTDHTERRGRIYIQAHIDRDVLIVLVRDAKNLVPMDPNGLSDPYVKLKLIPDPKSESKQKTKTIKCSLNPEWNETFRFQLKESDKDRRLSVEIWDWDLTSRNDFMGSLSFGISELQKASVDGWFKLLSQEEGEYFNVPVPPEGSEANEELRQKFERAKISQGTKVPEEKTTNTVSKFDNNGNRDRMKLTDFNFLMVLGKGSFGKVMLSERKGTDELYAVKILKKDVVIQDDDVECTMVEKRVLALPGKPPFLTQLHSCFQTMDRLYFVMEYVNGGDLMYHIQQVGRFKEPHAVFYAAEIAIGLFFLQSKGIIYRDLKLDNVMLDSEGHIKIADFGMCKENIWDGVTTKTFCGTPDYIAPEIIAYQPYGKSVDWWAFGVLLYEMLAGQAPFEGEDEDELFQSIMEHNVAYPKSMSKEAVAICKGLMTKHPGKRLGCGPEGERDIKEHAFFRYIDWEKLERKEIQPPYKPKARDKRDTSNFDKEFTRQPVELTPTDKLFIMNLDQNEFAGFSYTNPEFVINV
Protein kinase C theta type (Homo sapiens), sequence (Q04759 whole entry, looked up): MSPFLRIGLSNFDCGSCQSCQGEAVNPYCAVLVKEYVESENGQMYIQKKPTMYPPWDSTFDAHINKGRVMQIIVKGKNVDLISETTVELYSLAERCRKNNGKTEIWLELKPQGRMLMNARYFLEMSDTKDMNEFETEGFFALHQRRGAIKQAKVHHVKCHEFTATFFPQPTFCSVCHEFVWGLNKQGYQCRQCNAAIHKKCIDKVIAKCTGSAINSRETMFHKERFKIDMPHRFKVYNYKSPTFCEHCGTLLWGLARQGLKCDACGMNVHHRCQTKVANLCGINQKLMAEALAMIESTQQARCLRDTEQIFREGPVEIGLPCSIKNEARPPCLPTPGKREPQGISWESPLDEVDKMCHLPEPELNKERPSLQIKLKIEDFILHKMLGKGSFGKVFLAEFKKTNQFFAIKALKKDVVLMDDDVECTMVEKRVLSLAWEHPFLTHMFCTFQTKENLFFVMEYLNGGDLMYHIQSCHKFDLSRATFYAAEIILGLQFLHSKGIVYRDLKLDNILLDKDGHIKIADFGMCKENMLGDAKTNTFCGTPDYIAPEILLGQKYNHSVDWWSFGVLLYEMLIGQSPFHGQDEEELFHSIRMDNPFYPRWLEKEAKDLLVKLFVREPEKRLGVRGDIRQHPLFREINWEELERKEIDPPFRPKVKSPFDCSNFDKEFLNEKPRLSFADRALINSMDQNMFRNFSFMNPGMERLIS

Structure (SMILES) | inhibition [1] | inhibition [2] | inhibition [3] | inhibition [4] | inhibition [5] | inhibition [6] | inhibition [7] | inhibition [8] | inhibition [9] | inhibition [10] | inhibition [11] | inhibition [12] | inhibition [13] | inhibition [14] | inhibition [15] | inhibition [16] | inhibition [17] | inhibition [18] | inhibition [19] | inhibition [20]
COc1cc(N2CCN(C(C)C)CC2)ccc1Nc1nc(Nc2cccc3ncccc23)c2cc[nH]c2n1 | 0.74% | -0.08% | 0.58% | -0.84% | -1.07% | -0.21% | 0.45% | -0.17% | 3.6% | 0.68% | 4.37% | -0.78% | 4.56% | -1.01% | 2.36% | 0.84% | 0.42% | 0.02% | -0.18% | 0.12%
COc1cccc(Nc2nccc(-c3cnn4ncccc34)n2)c1 | 9.31% | -1.42% | -1.07% | 0.2% | 4.75% | 0.37% | 7.43% | 4.01% | 38.2% | 2.78% | 37.4% | 4.36% | 41.4% | 5.54% | 37.6% | 1.94% | 14.5% | -0.56% | -0.01% | -0.95%
NS(=O)(=O)c1ccc(N/N=C2\C(=O)Nc3cccc(CCc4ccncc4)c32)cc1 | -0.16% | 0.18% | 1.06% | 0.33% | -0.34% | -0.03% | 0.05% | 1.18% | 1.94% | 0.05% | 0.82% | 0.3% | 0.91% | 0.22% | -0.46% | -0.44% | -0.5% | 0.12% | 0.09% | 0.65%
